Reference: PubChem BioAssay (NCI)
Compounds without any hit were thinned out: in the full panel of roughly 83,000, 20% have a hit.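 Method: cells in 96-well plates; compound added at one concentration; 48 h incubation; percent growth measured; values under 10 scored active.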 A number with no mark means an inactive call. Active and inactive are the calls of the source.

Legend:
Experiment in all cases: NCI-60 one-dose screen, 48 h (100 = growth as untreated, 0 = no growth, -100 = all killed)
DU-145 prostate = details: 10 µM unless noted
K-562 leukemia = details: 10 µM unless noted
MALME-3M melanoma = details: 10 µM unless noted
MDA-MB-231 breast = details: 10 µM unless noted
RXF 393 renal = details: 10 µM unless noted
SF-268 CNS = details: 10 µM unless noted
SF-295 CNS = details: 10 µM unless noted
SF-539 CNS = details: 10 µM unless noted
M14 melanoma = details: 10 µM unless noted
HCT-15 colon = details: 10 µM unless noted
HT29 colon = details: 10 µM unless noted
SNB-75 CNS = details: 10 µM unless noted
SNB-19 CNS = details: 10 µM unless noted
U251 CNS = details: 10 µM unless noted
PC-3 prostate = details: 10 µM unless noted
SK-MEL-5 melanoma = details: 10 µM unless noted
UACC-62 melanoma = details: 10 µM unless noted
LOX IMVI melanoma = details: 10 µM unless noted
SK-MEL-28 melanoma = details: 10 µM unless noted
UACC-257 melanoma = details: 10 µM

| SMILES | growth (DU-145 prostate) | growth (K-562 leukemia) | growth (MALME-3M melanoma) | growth (MDA-MB-231 breast) | growth (RXF 393 renal) | growth (SF-268 CNS) | growth (SF-295 CNS) | growth (SF-539 CNS) | growth (M14 melanoma) | growth (HCT-15 colon) | growth (HT29 colon) | growth (SNB-75 CNS) | growth (SNB-19 CNS) | growth (U251 CNS) | growth (PC-3 prostate) | growth (SK-MEL-5 melanoma) | growth (UACC-62 melanoma) | growth (LOX IMVI melanoma) | growth (SK-MEL-28 melanoma) | growth (UACC-257 melanoma) |
| --- | --- | --- | --- | --- | --- | --- | --- | --- | --- | --- | --- | --- | --- | --- | --- | --- | --- | --- | --- | --- |
| CC1=CC(=O)CC(C)(C)[C@@]1(O)/C=C/C(C)=C\C(=O)O | -21.8% (active) | 0.164% (active) | -57.5% (active) | -18% (active) | -64.2% (active) | -5.99% (active) | -38.7% (active) | -46.5% (active) | -77.3% (active) | -23.1% (active) | -36.9% (active) | -41.2% (active) | -9.04% (active) | -18.5% (active) | -7.5% (active) | -83% (active) | -56.9% (active) | -75.8% (active) | -34.6% (active) | – |
| COc1ccc(C2CC(c3ccc(Nc4nc(NCCO)nc(Nc5ccc(Cl)cc5)n4)cc3)=Nc3c(N)nc(N)nc3N2)cc1 (configuration not stated) | 73.1% | -10.1% (active) | 113% | 77.3% | – | 81.6% | 82% | 84.4% | 94.7% | 14.1% | 54.8% | 117% | 76.8% | 66.4% | 63.1% | 59.8% | 107% | 12.9% | 119% | 113% |
| Cc1occc1-c1nc2s/c(=C\c3cn(-c4ccccc4)nc3-c3ccccc3)c(=O)n2n1 | 106% | 106% | 101% | 97.8% | – | 101% | 101% | 91.2% | 100% | 99.2% | 101% | 84% | 96.8% | 97.1% | 90.6% | 92.4% | 92.1% | 103% | 101% | 96% |
| CC(=O)NC(C)(C)C(=O)N1CCC[C@H]1C(=O)NC(C)(C)C(=O)N[C@@H](C)C(=O)NC(C)(C)C(=O)NC(C)(C)C(=O)N[C@@H](CCC(N)=O)C(=O)NC(C)(C)C(=O)N[C@H](C(=O)NC(C)(C)C(=O)NCC(=O)N[C@@H](CC(C)C)C(=O)NC(C)(C)C(=O)N1CCC[C@H]1C(=O)N[C@H](C(=O)NC(C)(C)C(=O)NC(C)(C)C(=O)N[C@@H](CCC(N)=O)C(=O)N[C@@H](CCC(N)=O)C(=O)N[C@H](CO)Cc1ccccc1)C(C)C)C(C)C | 43.5% [4.25 µM] | 22.2% [4.25 µM] | -10.6% [4.25 µM] (active) | 36.5% [4.25 µM] | 18% [4.25 µM] | 32.9% [4.25 µM] | 22.2% [4.25 µM] | 24.5% [4.25 µM] | 51.3% [4.25 µM] | 98.8% [4.25 µM] | 27.4% [4.25 µM] | 18.6% [4.25 µM] | 19.1% [4.25 µM] | 21.8% [4.25 µM] | 14.9% [4.25 µM] | -45.7% [4.25 µM] (active) | 35% [4.25 µM] | 18.6% [4.25 µM] | 32.1% [4.25 µM] | – |
| Cn1c2ccc(Br)cc2c2c3c(c4c5cc(F)ccc5oc4c21)C(=O)N(O)C3=O | 88.1% | 82.8% | -95.9% (active) | 85.3% | – | 70.7% | 89.9% | 83.5% | 89.4% | 89.2% | 101% | 70% | 74.3% | 79.8% | 68% | 90.3% | 80.2% | 61.9% | 112% | 104% |
| COc1ccc(-c2cc(-c3cccc4ccccc34)n3c(n2)nc2ccccc23)cc1 | 37.8% | 37.2% | 32.4% | 78.2% | – | 46.6% | 20.2% | 45.7% | 52.1% | 42.8% | 33.8% | 35.5% | 39.9% | 33.1% | 35.8% | 30.4% | 33.7% | 45.7% | 70.2% | 68.8% |
| O=C(Nc1ccc(F)cc1)c1cc(-c2ccc(F)cc2F)ccc1O | 16% | 15.4% | -10.5% (active) | 17.6% | -21.1% (active) | 14.8% | 25% | 15.6% | – | – | 101% | 7.01% (active) | 8.06% (active) | 6.63% (active) | 5.81% (active) | -63.9% (active) | 5.12% (active) | 4.96% (active) | 21.9% | -20.7% (active) |
| CC(=O)NC(C)(C)C(=O)N[C@@H](C)C(=O)NC(C)(C)C(=O)N[C@@H](C)C(=O)NC(C)(C)C(=O)N[C@@H](C)C(=O)N[C@@H](CCC(N)=O)C(=O)NC(C)(C)C(=O)N[C@H](C(=O)NC(C)(C)C(=O)NCC(=O)N[C@@H](CC(C)C)C(=O)NC(C)(C)C(=O)N1CCC[C@H]1C(=O)N[C@H](C(=O)NC(C)(C)C(=O)NC(C)(C)C(=O)N[C@@H](CCC(N)=O)C(=O)N[C@@H](CCC(N)=O)C(=O)N[C@H](CO)CC1CCCCC1)C(C)C)C(C)C | 55.5% [5 µM] | 24.3% [5 µM] | -41.4% [5 µM] (active) | 55.3% [5 µM] | 55.8% [5 µM] | 46.9% [5 µM] | 23.9% [5 µM] | 29.3% [5 µM] | 4.76% [5 µM] (active) | 79.2% [5 µM] | 14.1% [5 µM] | 19.7% [5 µM] | 43.8% [5 µM] | 38.5% [5 µM] | 29.8% [5 µM] | -33.6% [5 µM] (active) | 2.45% [5 µM] (active) | 27.1% [5 µM] | -17.1% [5 µM] (active) | – |
| CC1(C)CC[C@]2(C(=O)N3CCCN(CC#N)CC3)CC[C@]3(C)C(=CC[C@@H]4[C@@]5(C)CC[C@H](O)C(C)(C)[C@@H]5CC[C@]43C)[C@H]2C1 | 78.5% | 3.77% (active) | 77.8% | 55.6% | – | 69.2% | 91.7% | 68.5% | 65.7% | 19.1% | 34.7% | 90.5% | 78.3% | 56.1% | 26.7% | 32.2% | 54.6% | -83.7% (active) | 72% | 50.6% |
| CCCCCCCCCC[C@@H](C)[C@@H]1CC(=O)N[C@H]([C@@H](C)O)C(=O)N[C@@H](C)C(=O)N[C@H](C)C(=O)N[C@@H](CCC(N)=O)C(=O)N[C@H](Cc2ccc(O)cc2)C(=O)N[C@@H](C(C)CC)C(=O)O1 (some centres not stated) | 57.1% | 40.6% | 65.7% | 96.6% | 97.5% | 84.8% | 36.2% | 60.5% | 79.4% | 101% | 68.3% | 52.5% | 51.9% | 51.6% | 39% | 48.1% | 92.4% | 71.2% | 82.5% | – |
| C/C=C/[C@@H]1C=C[C@@H]2C[C@H](C)CC[C@H]2[C@]1(C)/C(O)=C1/C(=O)[C@H](CO)N(C)C1=O | 56.5% | 46.5% | 79.5% | 80.1% | 64.9% | 54.8% | 43.3% | 58.5% | 62.2% | 39.4% | 61.9% | 75.5% | 43.2% | 47% | 45.7% | 52.4% | 46.9% | 53.5% | 63.2% | – |
| Cc1cc(O)c2c(c1)C(=O)C(c1c(C)cc3c(c1O)C(=O)C=CC3=O)=CC2=O | 72.8% | 15.4% | -15.2% (active) | 62.8% | 20.2% | 96.8% | 107% | 108% | 93.1% | 46.5% | 65.3% | 92.3% | 99.9% | 94% | 82.9% | 102% | 61.5% | 61.3% | 71.2% | – |
